Activity calls are given as the source filed them. Rule as the data show it, unless noted: active = inhibition above about 42%; inactive = the rest.
Legend:
[1] = StAR promoter reporter inhibitors, counter-screen for LRH-1 inverse agonist project, cell-based, luminescence, high throughput (AID 651611; in the data active = inhibition above about 28%); conditions: StAR promoter luciferase reporter counterscreen, at 3.6 µM, active compounds read high
[2] = target: Nuclear receptor subfamily 5 group A member 2 (Homo sapiens) (UniProt O00482); assay: LRH-1 (NR5A2) inverse agonists, retest, confirmation, cell-based, luminescence (AID 651613); conditions: cell-based LRH-1 luciferase reporter, inverse agonism; at 3.6 µM; active compounds read high;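 also: HEK293T cells co-transfected with LRH-1 and StAR promoter luciferase reporter; 0% = vehicle wells and 100% = parental cells lacking receptor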
Chain of Nuclear receptor subfamily 5 group A member 2 (Homo sapiens) (O00482 whole entry, looked up): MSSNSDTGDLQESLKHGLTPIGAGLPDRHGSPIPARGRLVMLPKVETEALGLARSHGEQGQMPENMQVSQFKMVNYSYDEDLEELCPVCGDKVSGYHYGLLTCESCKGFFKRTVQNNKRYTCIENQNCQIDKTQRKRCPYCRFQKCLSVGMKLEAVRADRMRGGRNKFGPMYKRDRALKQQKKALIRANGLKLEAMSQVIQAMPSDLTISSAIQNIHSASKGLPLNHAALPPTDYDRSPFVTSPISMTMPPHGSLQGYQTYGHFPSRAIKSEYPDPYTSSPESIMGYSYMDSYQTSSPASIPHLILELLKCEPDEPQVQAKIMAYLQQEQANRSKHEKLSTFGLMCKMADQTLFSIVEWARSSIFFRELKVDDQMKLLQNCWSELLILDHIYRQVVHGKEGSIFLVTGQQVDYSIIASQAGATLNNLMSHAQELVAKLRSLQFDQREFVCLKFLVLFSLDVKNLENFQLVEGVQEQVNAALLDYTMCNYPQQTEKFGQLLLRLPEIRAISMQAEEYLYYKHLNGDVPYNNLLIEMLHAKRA

[3] = target: Steroidogenic factor 1 (Homo sapiens) (UniProt Q13285); assay: SF1 (NR5A1) inverse agonists, counter-screen for LRH-1 inverse agonist project, cell-based, luminescence, high throughput (AID 651614; in the data active = inhibition above about 44%;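 also: cells cotransfected with StAR promoter reporter and SF1 expression vector; 0% = vehicle on cells with receptor and 100% = vehicle on cells lacking receptor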); conditions: cell-based SF1 luciferase reporter, at 3.6 µM, active compounds read high
Chain of Steroidogenic factor 1 (Homo sapiens) (Q13285 whole entry, looked up, the tested form may be a part): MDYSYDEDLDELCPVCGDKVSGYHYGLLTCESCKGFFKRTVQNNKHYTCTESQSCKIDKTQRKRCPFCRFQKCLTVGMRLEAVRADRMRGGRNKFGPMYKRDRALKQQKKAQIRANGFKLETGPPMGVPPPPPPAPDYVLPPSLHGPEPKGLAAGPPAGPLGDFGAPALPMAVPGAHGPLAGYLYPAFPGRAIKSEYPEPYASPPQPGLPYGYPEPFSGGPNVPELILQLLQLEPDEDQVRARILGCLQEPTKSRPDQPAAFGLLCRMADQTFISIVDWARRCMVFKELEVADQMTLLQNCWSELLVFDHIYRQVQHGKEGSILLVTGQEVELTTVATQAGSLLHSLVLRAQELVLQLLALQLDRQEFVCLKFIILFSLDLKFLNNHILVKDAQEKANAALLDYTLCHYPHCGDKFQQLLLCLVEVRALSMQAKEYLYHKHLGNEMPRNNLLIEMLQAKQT

[4] = VP16 transactivation reporter inhibitors, counter-screen for LRH-1 inverse agonist project, cell-based, luminescence, high throughput (AID 651615; in the data active = inhibition above about 33%); conditions: Gal4-VP16 luciferase reporter cells, at 3.6 µM, active compounds read high
[5] = system: transactivating tegument protein VP16 (Human herpesvirus 1); assay: VP16 transactivation reporter inhibitors, counter-screen for SRC2 inhibitor project, cell-based, luminescence, single concentration (AID 652007; in the data active = inhibition above about 36%); conditions: cell-based VP16 transactivation luciferase reporter, at 8.9 µM, active compounds read high
[6] = target: Nuclear receptor coactivator 2 (Homo sapiens) (UniProt Q15596); assay: SRC2 coactivator transcriptional activity inhibitors, confirmation, cell-based, luminescence, HEK293, triplicate (AID 652008;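 active = mean inhibition above 46.5%, the solvent-only control mean plus 3 SD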;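 also: 0% = DMSO-treated cells and 100% = Gossypol at 36 µM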); conditions: HEK293 GAL4-SRC2 luciferase reporter, at 8.9 µM, active compounds read high
Chain of Nuclear receptor coactivator 2 (Homo sapiens) (Q15596 whole entry, looked up, the tested form may be a part): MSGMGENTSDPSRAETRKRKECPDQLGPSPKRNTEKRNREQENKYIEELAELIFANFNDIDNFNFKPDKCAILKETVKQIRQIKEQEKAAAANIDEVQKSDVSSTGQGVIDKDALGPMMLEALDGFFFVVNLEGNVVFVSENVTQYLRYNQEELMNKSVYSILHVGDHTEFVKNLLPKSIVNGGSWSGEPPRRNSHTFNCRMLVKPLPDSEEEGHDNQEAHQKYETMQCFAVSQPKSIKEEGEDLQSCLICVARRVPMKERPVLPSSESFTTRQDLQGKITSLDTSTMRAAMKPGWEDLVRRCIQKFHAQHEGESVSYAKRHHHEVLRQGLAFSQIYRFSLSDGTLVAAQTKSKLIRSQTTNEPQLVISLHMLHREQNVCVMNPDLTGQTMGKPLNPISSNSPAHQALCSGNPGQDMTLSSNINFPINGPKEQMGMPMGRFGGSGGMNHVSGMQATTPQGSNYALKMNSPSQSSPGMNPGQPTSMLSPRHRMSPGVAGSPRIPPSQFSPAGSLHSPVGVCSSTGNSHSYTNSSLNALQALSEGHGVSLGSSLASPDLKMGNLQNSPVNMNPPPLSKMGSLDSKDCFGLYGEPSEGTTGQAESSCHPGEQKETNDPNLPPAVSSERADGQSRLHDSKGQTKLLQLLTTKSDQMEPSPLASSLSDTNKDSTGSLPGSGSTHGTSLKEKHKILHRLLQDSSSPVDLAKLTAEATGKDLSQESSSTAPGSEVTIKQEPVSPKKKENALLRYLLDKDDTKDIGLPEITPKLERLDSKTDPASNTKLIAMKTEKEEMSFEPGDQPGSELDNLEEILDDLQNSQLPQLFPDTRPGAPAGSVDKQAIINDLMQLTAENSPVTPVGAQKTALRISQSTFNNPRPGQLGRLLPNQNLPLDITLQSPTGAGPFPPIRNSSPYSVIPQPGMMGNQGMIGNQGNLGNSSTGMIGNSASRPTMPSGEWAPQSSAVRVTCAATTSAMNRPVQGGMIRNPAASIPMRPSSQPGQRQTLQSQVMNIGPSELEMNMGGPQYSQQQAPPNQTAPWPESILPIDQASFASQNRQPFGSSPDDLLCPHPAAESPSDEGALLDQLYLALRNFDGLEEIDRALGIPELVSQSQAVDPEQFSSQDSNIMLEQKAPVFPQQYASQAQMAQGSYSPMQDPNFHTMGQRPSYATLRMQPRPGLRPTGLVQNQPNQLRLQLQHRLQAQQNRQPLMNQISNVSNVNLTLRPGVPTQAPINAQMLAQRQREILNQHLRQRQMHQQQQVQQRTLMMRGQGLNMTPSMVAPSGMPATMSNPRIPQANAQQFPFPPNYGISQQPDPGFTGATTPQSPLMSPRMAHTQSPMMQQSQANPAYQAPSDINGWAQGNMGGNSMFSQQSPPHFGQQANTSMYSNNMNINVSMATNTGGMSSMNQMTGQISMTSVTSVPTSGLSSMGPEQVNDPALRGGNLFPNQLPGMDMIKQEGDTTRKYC

Measured: inhibition

Brc1ccc2ncnc(NCc3ccccc3)c2c1
active: [1] 30.5% | [2] 72.4% | [3] 59.9% | [4] 80.8% | [6] 54.5%
inactive: [5] 21.7%

COc1ccc(OC)c(N(CCN2C(=O)c3ccccc3C2=O)C(=O)CCl)c1
active: [3] 54% | [6] 57.6%
inactive: [1] 10.9% | [2] 30.5% | [4] 16.1% | [5] 30.9%

COc1ccc(NS(=O)(=O)c2ccc3c(c2)OCCO3)cc1OC
inactive: [1] 10.4% | [5] 10.1% | [6] 27.8%
active: [2] 69.7% | [3] 67.5% | [4] 35.5%

Cc1ccnc2c1ccc1cccnc12
active: [1] 82.7% | [2] 108% | [3] 67.4% | [4] 65.5%
inactive: [5] -9.35% | [6] 29%

COc1ccc(-c2noc(CCCC(=O)NC3CCCC3)n2)cc1
inactive: [1] 15.1%
active: [2] 59.7% | [3] 60.5% | [4] 34.5% | [5] 48.8% | [6] 53.7%

Cc1ccc(C(=O)Sc2cccccc2=O)cc1
active: [1] 98.1% | [2] 107% | [3] 98.6% | [4] 96.8% | [5] 92.9% | [6] 99.2%

c1ccc2c(c1)CCN(c1ncnc3c1[nH]c1ccccc13)C2
inactive: [1] 25.5% | [5] 25.4% | [6] 40.2%
active: [2] 68.5% | [3] 69.5% | [4] 58.2%

O=C(NCCc1c[nH]c2ccccc12)c1ccc([N+](=O)[O-])o1
inactive: [1] 15.7% | [4] 21.7% | [5] 2.92% | [6] 15.3%
active: [2] 62.6% | [3] 59.7%

N#CC(=C1C=CC(=NO)C(Cl)=C1)c1ccccc1
inactive: [1] 26% | [4] 22.2% | [5] -5.64% | [6] 20.3%
active: [2] 41.8% | [3] 61.3%

CCOc1ccc(-c2cc(CCCC(=O)Nc3cccc(OC)c3)no2)cc1
inactive: [2] 40.9% | [4] 6.33%
active: [1] 40.6% | [3] 48.5% | [5] 36.8% | [6] 58.9%

CC(=O)c1c(C)[nH]c(C(=O)COc2cc(C)ccc2C(C)C)c1C
inactive: [1] 21.1% | [5] 17.3% | [6] 43%
active: [2] 53.5% | [3] 71% | [4] 50.3%

Cc1cccc(/C=C(\c2nc3ccccc3[nH]2)S(=O)(=O)c2ccccc2)c1
active: [1] 43.2% | [3] 48.8% | [4] 54.1% | [6] 50.5%
inactive: [2] 35.1% | [5] 10.3%

CC(C)(C)C(=O)Nc1cc2nn(-c3ccccc3)nc2cc1Cl
inactive: [2] 19.3%
active: [1] 48.3% | [3] 43.6% | [4] 50.1% | [5] 88.2% | [6] 90.3%

CN(C)CCC(=O)N1C/C(=C/c2ccccc2)C(=O)/C(=C\c2ccccc2)C1
active: [1] 61.4% | [2] 84% | [3] 86.6% | [4] 77.2% | [5] 86.8% | [6] 55.3%

C#CCN(C[C@@H]1[C@@H](OC(=O)Nc2cccs2)[C@@H](OC(=O)Nc2cccs2)Cn2c(=O)ccc(=O)n21)S(=O)(=O)c1ccc(C)cc1
active: [1] 32% | [2] 54.4% | [3] 54.8% | [4] 36.8% | [6] 88.2%
inactive: [5] 26.4%

CC1C/C(=C/c2ccncc2)C(=O)/C(=C/c2ccncc2)C1 (stereo not given)
inactive: [1] 17.3%
active: [2] 73.6% | [3] 84.2% | [4] 72.9% | [5] 93.7% | [6] 90.8%

CCCCCc1c(CC)ncn1CCc1ccccc1OC
inactive: [1] -2.24% | [2] 23.2% | [3] 25.2% | [5] 2.9% | [6] 1.53%
active: [4] 31.8%

COc1ccc(-c2cc(-c3nc4ccccn4c3NCc3ccccc3)ccc2OC)cc1
active: [1] 95.2% | [2] 109% | [3] 97.3% | [4] 98.7% | [5] 96.8% | [6] 98.3%

C=CC(=O)N1C/C(=C/c2ccccc2)C(=O)/C(=C\c2ccccc2)C1
active: [2] 71.8% | [3] 77.5% | [4] 62.2% | [5] 88.6% | [6] 65.3%
inactive: [1] -2.93%

COc1ccc(/C=C/c2nc3ccccc3c(=O)o2)cc1
active: [1] 38.6% | [5] 38.4% | [6] 84.3%
inactive: [2] -49.3% | [3] 37.2% | [4] -63%
